Among the data in PubChem BioAssay (NCATS) are Potency values, retold here.

The structures appear in SMILES notation. Results filed as inconclusive are left out. The source made the active and inactive calls. Calls follow the shape of the dose curve; as a rule, active = well fitted inhibition curve with a large enough effect; inconclusive = small, poorly fitted or top-dose-only effect; inactive = flat fitted curve, though single readings scatter.

What all share (experiment): qHTS profiling for inhibitors of Plasmodium falciparum proliferation (AID 504749); also: nearly all actives have a fitted effect of over 60% in size
Common to all, as to conditions: P. falciparum in erythrocytes, SYBR Green DNA, 72 h; series mostly up to 28.7 µM
Background: Quantitative high-throughput screening tests each substance at several concentrations.

The subject of one test is 3D7. The method, boiled down:
(§1)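 Infected RBCs, 0.3% parasitemia/2.5% Hct final; cpd 72 h, 37 C, 5% CO2; lysis buffer with saponin/triton/SYBR Green I, o/n RT dark; FI 485/535; norm. to artemisinin (0.29 uM) and DMSO.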

The subject of the next test is 7G8. The method, boiled down: as §1
Another test has as its system AA1029. The method, boiled down: as §1
Another test has as its system AS120. The method in brief:
as §1

For the next test, the system named is ATS189. The method, boiled down: as §1
The next test deals with ATS95. The method, boiled down:
as §1

For the next test, the system named is C2A. The method in brief: as §1
The test system of the next test is CP185. The method in brief:
as §1

In a further test the test system is CP191. The method, boiled down:
as §1

A further test concerns CP192. The method in brief: as §1
Potency is read from the fitted curve at half-maximal effect.

Consider `COC(=O)C1=C(C)NC(C)=C(C(=O)OC(C)(C)CN(C)CCC(c2ccccc2)c2ccccc2)C1c1cccc([N+](=O)[O-])c1` (stereo not drawn), for which the Potency with 3D7 was 2.51 µM (active); with 7G8, 2 µM (active); in the test on AA1029 it was 2.51 µM (active); in the test with AS120 it was 2 µM (active); in the test with ATS189, 2 µM (active); in the test on ATS95, 3.55 µM (active). Moreover, the Potency is 4.47 µM (active) in the test with C2A, 5.01 µM (active) in the test on CP185, 3.16 µM (active) in the test with CP191 and 9.53 µM (active) in the test with CP192.
With `CNC1(C)C2CCC(C2)C1(C)C` (stereo not drawn), the Potency result in the test with 3D7, with 7G8, in the test with AA1029, with AS120, in the test on ATS189 and in the test on ATS95 was “inactive” in each case. Moreover, the Potency result in the test with C2A, with CP185, with CP191 and in the test on CP192 was “inactive” each time.
As to `COCC(=O)O[C@]1(CCN(C)CCCc2nc3ccccc3[nH]2)CCc2cc(F)ccc2[C@@H]1C(C)C`, the Potency in the test with 3D7 was 7.94 µM (active); in the test on 7G8, 1.12 µM (active); in the test with AA1029, 0.794 µM (active); with AS120, 1.26 µM (active); with ATS189 it was 3.98 µM (active); in the test on ATS95 it was 1.26 µM (active). Moreover, the Potency was 0.562 µM (active) in the test on C2A, 4.47 µM (active) with CP185, 4.47 µM (active) in the test with CP191 and 5.36 µM (active) with CP192.
Consider `CN(C)C(=O)Oc1ccc[n+](C)c1`, for which the Potency result in the test on 3D7, in the test with 7G8, in the test with AA1029, in the test with AS120, in the test on ATS189 and with ATS95 was “inactive” in each case. In addition, the Potency result with C2A, in the test on CP185, in the test with CP191 and with CP192 was “inactive” throughout.
As to `CN(C)C(=O)Oc1cccc([N+](C)(C)C)c1`, the Potency entry in the test with 3D7, in the test on 7G8, in the test on AA1029, with AS120, with ATS189 and with ATS95 was “inactive” in each case. The Potency entry with C2A, in the test on CP185, in the test with CP191 and with CP192 was “inactive” each time.
For `CCCOc1ccccc1-c1nc2n[nH]nc2c(=O)[nH]1`, the Potency entry in the test on 3D7, with 7G8, with AA1029, with AS120, in the test with ATS189 and in the test on ATS95 was “inactive” in each case. The Potency entry with C2A, in the test with CP185, with CP191 and with CP192 was “inactive” in each case.
As for `c1cnc(N2CCN(Cc3ccc4c(c3)OCO4)CC2)nc1`, the Potency result in the test on 3D7, in the test with 7G8, with AA1029, with AS120, in the test with ATS189 and with ATS95 was “inactive” in each case. The Potency result with C2A, in the test on CP185, with CP191 and with CP192 was “inactive” each time.
On to `CCCN(CCC)CCc1cccc2c1CC(=O)N2`, for which the Potency entry in the test with 3D7, in the test on 7G8, in the test on AA1029, with AS120, with ATS189 and with ATS95 was “inactive” in each case. Besides, the Potency entry with C2A, in the test on CP185, in the test on CP191 and with CP192 was “inactive” in each case.
Consider `Cc1ccc(Cl)c(Nc2ccccc2C(=O)O)c1Cl`, for which the Potency entry with 3D7, with 7G8, with AA1029, with AS120, with ATS189 and in the test with ATS95 was “inactive” throughout. In addition, the Potency result in the test with C2A, in the test on CP185, in the test on CP191 and with CP192 was “inactive” each time.
As for `O=c1[nH]c(=O)n([C@H]2C[C@H](O)[C@@H](CO)O2)cc1Br`, the Potency entry with 3D7, in the test on 7G8, with AA1029, in the test with AS120, with ATS189 and in the test on ATS95 was “inactive” in each case. The Potency entry in the test with C2A, in the test on CP185, with CP191 and in the test with CP192 was “inactive” in each case.
Take `CC(=O)Oc1cc(C(C)C)c(OCCN(C)C)cc1C`: the Potency entry in the test with 3D7, with 7G8, in the test on AA1029, in the test with AS120, in the test on ATS189 and with ATS95 was “inactive” in each case. For the same molecule, the Potency entry in the test on C2A, in the test with CP185, in the test with CP191 and in the test with CP192 was “inactive” in each case.
Turning to `O=C(O)CN(CCN(CC(=O)O)CC(=O)O)CCN(CC(=O)O)CC(=O)O`, the Potency result in the test with 3D7, in the test on 7G8, in the test with AA1029, in the test on AS120, with ATS189 and in the test with ATS95 was “inactive” in each case. Besides, the Potency result with C2A, with CP185, in the test with CP191 and in the test with CP192 was “inactive” each time.
For the molecule `CC(=O)[C@]1(O)Cc2c(O)c3c(c(O)c2[C@@H](O[C@H]2C[C@H](N)[C@H](O)[C@H](C)O2)C1)C(=O)c1ccccc1C3=O`, the Potency in the test on 3D7 is 2.82 µM (active); in the test with 7G8, 1.41 µM (active); in the test with AA1029, 3.55 µM (active); in the test with AS120 it was 3.16 µM (active); in the test on ATS189 it was 5.62 µM (active); with ATS95, 5.01 µM (active). Moreover, the Potency in the test with C2A was 6.31 µM (active); with CP185, 11.2 µM (active); in the test with CP191, 3.16 µM (active).
Regarding `FC(F)(F)c1ccccc1-n1ccnc1`, the Potency result in the test on 3D7, in the test on 7G8, in the test on AA1029, in the test with AS120, with ATS189 and with ATS95 was “inactive” each time. Moreover, the Potency entry with C2A, with CP185, in the test with CP191 and in the test with CP192 was “inactive” in each case.
For the molecule `OCCN1CCN(CCCN2c3ccccc3C=Cc3ccccc32)CC1`, the Potency with 3D7 was 11.2 µM (active); in the test on 7G8, 2 µM (active); in the test on AA1029, 4.47 µM (active); in the test with AS120, 4.47 µM (active); in the test with ATS189, 5.01 µM (active); in the test on ATS95, 5.01 µM (active). Besides, the Potency in the test on C2A was 11.2 µM (active); in the test with CP185, 12.6 µM (active); in the test on CP191, 4.47 µM (active); with CP192, 10.7 µM (active).
For the molecule `Cc1ccc(=O)n(-c2ccccc2)c1`, the Potency entry in the test with 3D7, with 7G8, in the test with AA1029, with AS120, in the test on ATS189 and with ATS95 was “inactive” throughout. For the same molecule, the Potency result in the test on C2A, with CP185, with CP191 and in the test with CP192 was “inactive” each time.
As for `CCNC(=O)N1CCN(CCCC(c2ccc(F)cc2)c2ccc(F)cc2)CC1`, the Potency was 7.08 µM (active) in the test on 3D7; 2 µM (active) in the test on 7G8; 2.24 µM (active) in the test on AA1029; 2.24 µM (active) with AS120; 1.12 µM (active) in the test with ATS189; 2.24 µM (active) in the test with ATS95. For the same molecule, the Potency was 1.41 µM (active) in the test on C2A, 0.447 µM (active) in the test with CP185, 1.12 µM (active) in the test on CP191 and 7.57 µM (active) with CP192.
Consider `O=C1NCN(c2ccccc2)C12CCN(CCCC(c1ccc(F)cc1)c1ccc(F)cc1)CC2`, for which the Potency with 3D7 was 3.55 µM (active); in the test on 7G8, 3.16 µM (active); with AA1029, 5.01 µM (active); with AS120 it was 4.47 µM (active); with ATS189, 10 µM (active); in the test with ATS95, 8.91 µM (active). The Potency in the test on C2A is 7.08 µM (active); in the test with CP185 it was 10 µM (active); in the test with CP191, 5.62 µM (active).
On to `CCCCOCCOCCOCc1cc2c(cc1CCC)OCO2`, for which the Potency result in the test on 3D7, with 7G8, in the test with AA1029, in the test with AS120, in the test with ATS189 and in the test on ATS95 was “inactive” throughout. In addition, the Potency entry with C2A, with CP185, in the test with CP191 and in the test on CP192 was “inactive” each time.
